Bioassay records (PubChem BioAssay)
D3 antag: D3 dopamine receptor (human) antagonism; 360,000 tested, 2.5% active; D3R cells, DiscoveRx beta-arrestin luminescence, antagonist mode; active compounds read low; AID 652054; max response, negative = inhibition, %; in the data active means max response below about -50%; inconclusive means no clear call, values can overlap the other calls; further: on the % scale 0 is the no-effect control and ±100 the full control effect
Target sequence (P35462 whole entry, looked up): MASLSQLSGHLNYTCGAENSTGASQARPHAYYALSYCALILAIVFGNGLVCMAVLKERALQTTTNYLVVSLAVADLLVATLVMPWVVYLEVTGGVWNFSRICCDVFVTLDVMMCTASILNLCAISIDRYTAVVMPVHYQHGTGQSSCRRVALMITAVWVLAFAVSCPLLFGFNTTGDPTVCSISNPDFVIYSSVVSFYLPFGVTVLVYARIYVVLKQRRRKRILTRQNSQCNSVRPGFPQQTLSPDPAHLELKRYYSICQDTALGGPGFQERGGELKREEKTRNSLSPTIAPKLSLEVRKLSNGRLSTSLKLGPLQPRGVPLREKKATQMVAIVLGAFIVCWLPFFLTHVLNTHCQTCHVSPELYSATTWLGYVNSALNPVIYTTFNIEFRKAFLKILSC
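Cells expressing the human receptor were seeded at 1500 cells/well, incubated overnight at 37 degrees C in 5% CO2, then exposed to library compounds with dopamine controls for 90 minutes at 37 degrees C before luminescent detection.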
ATXN2 expr inh: ATXN2 expression inhibition | Potency, µM (top dose mostly 57 µM), without a hit: top-dose activity change, negative = inhibition, most hits filed as inhibitors | HEK-293 ATXN2-luciferase reporter, luminescence, 24 h | 360,000 tested, 0.72% active; further: potency means the concentration at half of the fitted maximal effect; on the % scale 0 is the no-effect control and ±100 the full control effect; nearly all actives have a fitted effect of over 55% in size
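ATXN2-luciferase reporter cells (luciferase flanked by upstream and downstream ATXN2 gene portions) were treated 24 h at 37 °C with compounds at up to 57 uM. SteadyGlo luminescence gave expression; GF-AFC fluorescence gave viability.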
DRD3 agonist: activates the human D3 dopamine receptor; P35462; D3R DiscoveRx beta-arrestin cells, luminescence, 90 min; max activation, %; 410,000 tested, 0.58% active; AID 652048; in the data active means max activation above about 30%; further: 0% is about no effect
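Cells at 1500/well, incubated overnight, then treated with pinned compounds (dopamine as control) for 90 min at 37 degrees C. DiscoveRx reagent added for 30 - 60 minutes at room temperature; luminescence read.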
Integrin act MD: activators of alpha7 integrin expression for muscular dystrophy | alpha7betagal myoblasts, beta-gal FDG fluorescence, 48 h | Potency, µM (titrated, usually from 38.3 µM), for inactives: at the top dose activation, hits mostly activators | 350,000 tested, 0.064% active | AID 624291;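 further: potency means the concentration at half of the fitted maximal effect; 100% = response of the positive control SU9516; nearly all actives have a fitted effect of over 60% in size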
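alpha7betagal+/- myoblasts (passage 13, 250/well) treated 48 h at 37C with compounds at 1:260 dilution of DMSO stock. Lysed, then beta-galactosidase activity read as FDG fluorescence (ex 480/em 540) after 30 min, with pre-read for autofluorescence.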
ATXN viability: reduces viability in counter-screen for ATXN expression inhibitors. S2 cells (HEK-293 line with an ATXN2-luciferase reporter) viability, CellTiter-Fluor protease fluorescence, 24 h. Potency, µM (doses to about 56.7 µM), usual class: cytotoxic. 400,000 tested, 0.49% active. AID 651635; further: potency means the concentration at half of the fitted maximal effect; nearly all actives have a fitted effect of over 40% in size
IL-1B inflam inh: blocks inflammasome-driven IL-1 beta release | THP-1 LPS/ATP IL-1B secretion, AlphaLISA, 16 h; active compounds read low | 360,000 tested, 4.7% active | activity change, % at 57.5 µM; in the data active means activity change below about -50%; inconclusive means mostly about -30% to -49%; further: on the % scale 0 is the no-effect control and ±100 the full control effect
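THP-1 cells pretreated 1 hr with compounds (up to 57.5 uM final), then stimulated with LPS (250 ng/mL final) plus ATP (1.25 mM final); secreted IL-1B measured by AlphaLISA after 16 hr, decreased signal indicating inhibition.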
Active calls of the source: *; i = inactive; ? = inconclusive; nt = no result given; ! = not active in a repeat. Shown are actives, neighbours in structure and some others; about 7% of the full set was active somewhere. Unless noted, the call rests on the fitted dose curve; in most records, active means well fitted curve in the direction sought with a large enough effect; inconclusive means small, poorly fitted or top-dose-only effect, or another doubt; inactive means no such curve, though single readings can be large; an effect the other way counts as inactive or inconclusive.

SMILES | D3 antag | ATXN2 expr inh | DRD3 agonist | Integrin act MD | ATXN viability | IL-1B inflam inh
CCCCN(CCCC)C(=O)C1(P(=O)(c2ccccc2)c2ccccc2)CCC1 | 3.0 | -22.3% | 8.3 | 1.7% | ? | ?
Cc1cc(C)c(S(=O)(=O)NCC2CCC(C(=O)NCCCN3CCOCC3)CC2)c(C)c1 (centres undefined) | -23.7 | -12.5% | -6.0 | 12.2% | i | -1.8
COc1cccc(NC(=O)CC(=O)c2ccc([N+](=O)[O-])cc2)c1 | -8.8 | nt | -5.3 | 6.6% | i | -19.9
CC1CCCCC1NC(=O)c1ccc(CNc2c(N3CCCC3)c(=O)c2=O)cc1 (centres undefined) | -2.9 | -0.3% | -9.2 | -0.7% | i | -0.3
COc1ccc(C(CNC(=O)CNC(=O)c2cccc(C)c2)N2CCOCC2)cc1 (centres undefined) | -16.9 | -5.0% | 2.2 | 19.1% | i | 0.0
O=C(CN1CCN(c2ccccc2O)CC1)Nc1ccc2c(c1)OCCCO2 | 7.0 | 2.1% | -8.1 | 1.1% | i | -50.5*
Cc1cc(C)c2nc(N3CCN(C(=O)c4cccs4)CC3)sc2c1 | 7.0 | -24.1% | -1.6 | 6.4% | i | -70.3*
O=C(Nc1nc(-c2cccs2)cs1)c1cccc(S(=O)(=O)N2CCCCC2)c1 | -68.6* | -15.4% | -7.5 | 0.0% | i | 0.0
COc1ccc(-c2nc(Cn3c(SCc4cccc(F)c4)nc4cccnc43)c(C)o2)cc1 | nt | nt | 12.8 | nt | nt | nt
CC1CCN(c2c(NCC3CCC(C(=O)NCc4ccccc4)CC3)c(=O)c2=O)CC1 (centres undefined) | -61.1* | -0.8% | 0.6 | -9.9% | i | -2.3
Fc1ccc([C@@H]2CCNC[C@H]2COc2ccc3c(c2)OCO3)cc1 | 23.6 | 31.6µM*! | 14.8 | nt | 28.2µM* | -58.6*
CCN1CCN(Cc2c(OC)ccc3ccccc23)CC1 | ? | 0.7% | -30.2 | -11.4% | i | 0.0
Cn1c(=O)[nH]c(=O)c2c1nc(N1CCNCC1)n2Cc1ccccc1 | -17.2 | 0.2% | 2.7 | 13.2% | ? | 13.4
CCN(C(=O)CSc1nc2ccccc2n1CC(=O)N1CCCC(C)C1)c1ccccc1 (centres undefined) | nt | -3.8% | -23.4 | nt | ? | nt
Oc1ccc(C2=NN(c3ccccc3)C(c3ccc(F)cc3)C2)cc1 (centres undefined) | -7.9 | -20.0% | -1.3 | -55.6% | i | -97.8*
COC(=O)c1ccc(CN2CCCC(C(=O)c3cc(F)ccc3OC)C2)cc1 (centres undefined) | -95.5* | -23.5% | -17.5 | 15.7% | i | 0.0
Cc1ccc(C2=NC3(CCCCC3)N=C2SCC(=O)Nc2ccc3c(c2)OCCO3)cc1 | 0.0 | -21.6% | -5.0 | 3.4% | i | -93.2*
N#CC1C=Cc2ccccc2N1C(=O)c1ccccc1 (centres undefined) | 6.8 | -27.5% | 0.0 | -12.0% | i | 24.2
OC(CNCCc1ccc(C(F)(F)F)cc1)COc1cccc2ccccc12 (centres undefined) | 6.0 | nt | 1.5 | -8.5% | ? | -62.6*
COc1cc(C(C)=O)ccc1OCCCN1CCC(Cc2ccccc2)CC1 | -90.3* | -23.6% | -21.0 | -19.5% | ? | -55.4*
O=C(Nc1ccc2c(c1)CCC2)c1ncoc1-c1ccccc1F | ? | 1.9% | -16.8 | ? | i | -73.9*
O=C(CN1C(=O)c2ccccc2S1(=O)=O)c1ccccc1 | 38.5 | 14.1µM* | 11.1 | 10.5% | i | 6.4
N=c1sccn1CC(=O)Nc1cccc(S(=O)(=O)N2CCCCCC2)c1 | -2.4 | nt | -3.9 | -68.2% | 15.8µM* | -2.0
C[C@@H]1CCCCO[C@@H](CN(C)Cc2ccc3c(c2)OCO3)[C@@H](C)CN([C@H](C)CO)C(=O)c2cc(NS(=O)(=O)c3ccccc3)ccc2O1 | -18.3 | 3.6% | -6.0 | 23.5% | ? | -29.8
O=C(NC1CCCCC1)N1CCc2ccccc2C1 | ? | nt | -8.1 | 8.0% | i | -78.7*
SMILES | D3 antag | ATXN2 expr inh | DRD3 agonist | Integrin act MD | ATXN viability | IL-1B inflam inh
CCOC(=O)c1c(CN2CCOCC2)oc2ccc(OC(C)=O)cc12 | 2.1 | -8.6% | 1.0 | -11.9% | i | 25.6
O=C(CN1CCN(Cc2ccccc2)C1=O)NCCCN1CCOCC1 | ? | 2.5% | 2.7 | -0.9% | i | 3.7
COc1ccc(-c2csc(Nc3ccccc3)[n+]2Cc2ccccc2)cc1 | 15.6 | nt | 3.7 | 8.5% | i | -26.9
Cc1[nH]c2ccccc2c1NC(=O)CN1CCN(c2cccc(C(F)(F)F)c2)CC1 | ? | -16.3% | -5.8 | -22.2% | i | 7.7
O=C(Nc1ccc2c(c1)OCCO2)C(c1cc2ccccc2o1)N1CCN(C/C=C/c2ccccc2)CC1 (centres undefined) | -110.9* | 15.0% | -5.6 | nt | ? | 12.9
S=C1SCN(Cc2ccco2)CN1Cc1ccco1 | 5.8 | -0.7% | -0.9 | -35.1% | ? | -94.5*
Cc1cc(C)c2oc(C(=O)NCc3ccccc3)cc(=O)c2c1 | -23.8 | 3.1% | -8.1 | 4.7% | i | ?
CCCC(C(=O)NC1CCCC1)N(Cc1ccc(F)cc1)C(=O)c1snc(C(N)=O)c1N (centres undefined) | 8.2 | -7.7% | -0.1 | -18.8% | i | 9.7
Cc1ccc(-c2csc(N3CCN(CCCn4c(-c5ccncc5)nc5ccccc54)CC3)n2)cc1 | 72.2 | 22.4µM* | -1.1 | -30.6% | nt | 3.3
CCOC(=O)c1c(C)[nH]c(C(=O)OCC(=O)Nc2sccc2C(N)=O)c1C | 141.4 | ? | 28.2 | -24.1% | 12.6µM* | -71.0*
Oc1c(N=Nc2ccccn2)ccc2ccccc12 | ? | 7.94µM* | -6.8 | -46.7% | 10µM* | -53.8*
COc1ccc(-c2cc3nc[nH]c(=O)c3s2)cc1 | -0.3 | 12.4% | -0.7 | 14.6% | i | 1.5
CCCN1Cc2cccc(C(=O)N3CCN(c4cc(Cl)ccc4C)CC3)c2C1=O | -50.8* | -10.8% | -4.5 | 21.3% | i | ?
O=C(/C=C/c1ccc([N+](=O)[O-])cc1)N1CCN(Cc2ccccc2)CC1 | -21.0 | -3.2% | -12.7 | 14.4% | i | -10.0
CN(C)C(=O)c1ccc(NC(=O)COC(=O)CCN=C2NS(=O)(=O)c3ccccc32)cc1 | 10.4 | 9.4% | 0.5 | 20.0% | i | 10.0
COc1ccc(-c2csc3ncnc(N4CCN(c5ccccc5O)CC4)c23)cc1 | 9.1 | -1.8% | -6.6 | 11.8% | i | -17.5
COc1ccc(NC(=O)Nc2cccc([N+](=O)[O-])c2)cc1Cl | -4.6 | -28.5% | -1.8 | -41.3% | ? | -83.5*
O=C(CCN1C(=O)/C(=C\c2ccco2)SC1=S)Nc1ccc(C(=O)O)c(O)c1 | -6.1 | nt | 0.4 | -0.3% | ? | -14.9
Cc1[nH]c(=O)[nH]c(=O)c1/C=N/NC(=O)CCCCCNC(=O)OC(C)(C)C | 3.5 | 3.6% | 4.4 | -6.8% | i | 12.7
